Assay outcomes from PubChem BioAssay.
DAX1 inh-1 – DAX1 (NR0B1) inhibitors, primary screen, cell-based, HEK293, Gal4-DAX1, luciferase luminescence. Nuclear receptor subfamily 0 group B member 1 (Homo sapiens), P51843. HEK293 Gal4-DAX1 luciferase reporter. inhibition, % at 6.75 µM. hit rate 0.99% among 340,000;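 active means inhibition above the mean over all tested compounds plus 3 SD, cut at about 4.2% in these data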;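 further: 0% = DAX1-transfected cells with DMSO and 100% = empty-vector control cells with DMSO; inhibition shows as a rise in luminescence from relieved DAX1 repression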
Target sequence (P51843 207-470 limits assumed): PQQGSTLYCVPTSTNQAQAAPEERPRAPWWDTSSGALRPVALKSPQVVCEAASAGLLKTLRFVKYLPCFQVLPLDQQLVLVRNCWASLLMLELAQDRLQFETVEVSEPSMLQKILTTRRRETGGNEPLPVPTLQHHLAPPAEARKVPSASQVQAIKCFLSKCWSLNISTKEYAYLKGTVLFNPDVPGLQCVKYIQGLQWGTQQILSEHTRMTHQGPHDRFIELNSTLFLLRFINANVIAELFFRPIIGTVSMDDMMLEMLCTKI
hgDAF-12 ag – H. glycines DAF-12 receptor agonists, primary screen, cell-based, luminescence, HEK293, GAL4 fusion, UAS-luciferase; HEK293 GAL4-hgDAF12 UAS-luciferase reporter, agonist luminescence; normalized to butyrate control; activation, % at 6.8 µM; hit rate 1.8% among 370,000; AID 687014, 2013;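 active means activation above a cutoff set at the mean of all screened compounds plus 3 SD, cut at about 10% in these data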;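 further: 0% = DMSO wells and 100% = sodium butyrate wells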
hcDAF12 agonist – H. contortus DAF-12 nuclear receptor activators, primary screen, cell-based, luminescence, HEK293, lit1-tk-luc reporter; HEK293 hcDAF-12 lit1-tk-luc reporter; 0% DMSO, 100% Δ7-dafachronic acid; activation, % at 6.8 µM; hit rate 1.4% among 370,000; AID 652067, 2013;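 active means activation above the mean of all tested compounds plus 3 SD, cut at about 5.5% in these data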;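 further: 100% = response to 3 µM Δ7-dafachronic acid high control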
ssDAF12 agonist – S. stercoralis DAF-12 nuclear receptor activators, primary screen, cell-based, luminescence, HEK293, GRIP1 co-expression, lit1-tk-luc; Nuclear hormone receptor DAF-12 (Strongyloides stercoralis); HEK293 ssDAF-12/GRIP1 lit1-tk-luc reporter; % of 3 µM dafachronic acid response; AID 652126, 2013; activation, % at 6.8 µM; hit rate 1% among 370,000;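 active means activation above the mean over all tested compounds plus 3 SD, cut at about 0.9% in these data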;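 further: 0% = DMSO-only wells and 100% = 3 µM delta7-dafachronic acid wells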
DAX1 inh-2 – DAX1 (NR0B1) inhibitors on StAR promoter, primary screen, cell-based, luminescence, SF-1 (NR5A1), full-length DAX-1; HEK293T StAR-luciferase reporter, SF-1/DAX-1 repression relief; inhibition, % at 6.8 µM; hit rate 1.1% among 370,000;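 active means inhibition above the mean over all tested compounds plus 3 SD, cut at about 3.6% in these data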;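 further: 0% = DAX-1 cells with DMSO and 100% = cells lacking DAX-1 with DMSO; higher inhibition means more luminescence from relief of DAX-1 repression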
SMARCA2 activ – SMARCA2 (BRM) function activators, primary screen, cell-based, luminescence, high throughput; MG213 cells, MMTV-luciferase reporter, dexamethasone, overnight; activation, % at 9.1 µM; hit rate 1% among 370,000; in the data active means activation above about 7.8%;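 further: 0% = vehicle wells and 100% = reference activator wells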
DAX1 inh confirm – DAX1 (NR0B1) inhibitors relieving SF-1 repression, confirmation, cell-based, luminescence, HEK293T, full-length DAX-1, SF-1 activated StAR promoter. shares compounds with DAX1 inh-2. HEK293T StAR-promoter luciferase reporter, SF-1/DAX-1 repression. inhibition, % at 6.8 µM. hit rate 87% among 2,400. AID 652134, 2013;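 active means inhibition above the average of every tested compound plus 3 SD, cut at about 3.8% in these data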;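 further: 0% = DAX-1 cells with DMSO and 100% = no DAX-1 control cells with DMSO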
SF1 mutant ctr – StAR reporter signal changes without DAX1, counter-screen for DAX1 inhibitor project, cell-based, luminescence, AF-2 mutant SF-1, transactivation; shares compounds with DAX1 inh-2; HEK293 StAR-luciferase, SF-1 AF2 mutant; inhibition, % at 6.8 µM; hit rate 78% among 2,400;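 active means inhibition above the mean of all tested compounds plus 3 SD, cut at about 3% in these data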;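 further: 0% = DAX-1 transfected cells with DMSO and 100% = cells without DAX-1 with DMSO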
SMARCA2 conf – SMARCA2 (BRM) function activators, confirmation, cell-based, luminescence, triplicate. hit rate 30% among 3,500. shares compounds with SMARCA2 activ. AID 652260, 2013. MG213 cells, MMTV-luciferase with dexamethasone, overnight; MG213 cells expressing E1A, Rb sequestered; DMSO wells 0%, reference activator 100%. activation, % at 9.1 µM;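 active means activation above its plate's cutoff, the mean activation of tested wells plus 3 SD, cut at about 7.9% in these data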
GAL4-VP16 Luc – GAL4-VP16 luciferase reporter activation, counter-screen for SMARCA2 (BRM) activator project, cell-based, pG5luc, luminescence, high throughput. shares compounds with SMARCA2 activ. HEK293 GAL4-VP16 pG5luc reporter; scaled: DMSO wells 0%, SAHA wells 100%. activation, % at 9.1 µM. hit rate 41% among 3,500;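 active means activation above the solvent-only control well mean plus 3 SD, averaged across control plates, cut at about 5.2% in these data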
LXR ag – LXR agonists, Gal4 luciferase reporter, confirmation, counter-screen for hcDAF-12 agonist project, cell-based, luminescence, HEK293, H. contortus campaign. shares compounds with hcDAF12 agonist. activation, % at 6.8 µM. 3,400 tested, under 10 active. AID 743027, 2013. HEK293 Gal4-LXR tk-luc reporter, 24 h; normalized: DMSO 0%, positive control 100%;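 active means mean percent activation of the reporter above a cutoff set as the average over tested compounds plus their standard deviation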
Target sequence (P55055 whole entry, looked up, the tested form may be a part): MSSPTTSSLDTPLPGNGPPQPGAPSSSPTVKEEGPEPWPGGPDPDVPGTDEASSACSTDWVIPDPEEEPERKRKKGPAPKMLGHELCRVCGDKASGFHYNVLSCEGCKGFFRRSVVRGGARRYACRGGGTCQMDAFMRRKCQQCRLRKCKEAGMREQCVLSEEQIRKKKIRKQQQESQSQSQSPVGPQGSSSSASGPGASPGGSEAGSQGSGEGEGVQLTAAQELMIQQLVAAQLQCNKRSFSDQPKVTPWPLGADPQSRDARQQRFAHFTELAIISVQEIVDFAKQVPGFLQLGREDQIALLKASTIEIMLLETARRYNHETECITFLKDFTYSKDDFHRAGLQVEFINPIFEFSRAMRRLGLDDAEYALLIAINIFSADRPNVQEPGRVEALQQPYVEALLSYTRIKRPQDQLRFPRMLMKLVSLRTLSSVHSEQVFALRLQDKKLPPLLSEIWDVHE
hcDAF12 conf – H. contortus DAF-12 receptor agonists, confirmation, cell-based, luminescence, HEK293, lit1-tk-luc, triplicate. shares compounds with hcDAF12 agonist. HEK293 hcDAF-12 lit1-tk-luc reporter; % of Δ7-dafachronic acid response. activation, % at 6.8 µM. hit rate 61% among 3,400. AID 743032, 2013;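 active means mean activation across triplicate tests above the threshold derived from the earlier primary screen, cut at about 5.5% in these data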;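 further: 0% = DMSO only wells and 100% = 3 µM Δ7-dafachronic acid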
hgDAF12 conf – H. glycines DAF-12 receptor agonists, confirmation, cell-based, luminescence, HEK293, GAL4-LBD fusion; shares compounds with hgDAF-12 ag; activation, % at 6.8 µM; AID 743050, 2013; HEK293 GAL4-hgDAF12 luciferase reporter, agonist mode; percent of butyrate response; hit rate 80% among 3,300;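 active means mean activation over triplicate wells above the hit cutoff derived from the earlier primary screen, cut at about 11% in these data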;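 further: 0% = DMSO low control and 100% = 2 mM sodium butyrate high control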
LXRb DAF12 ctr – LXR agonists, Gal4 luciferase reporter, confirmation, counter-screen for hgDAF-12 agonist project, cell-based, luminescence, HEK293, H. glycines campaign; shares compounds with hgDAF-12 ag; 24 h; activation, % at 6.8 µM; 3,300 tested, under 10 active;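 active means mean activation of the triplicate above a set limit carried over from the primary screen, none filed active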
An asterisk follows results filed as active; x = no result given. Sampled rows, rich in hits. Any-hit rate of the full collection: about 4.8%.

SMILES | DAX1 inh-1 | hgDAF-12 ag | hcDAF12 agonist | ssDAF12 agonist | DAX1 inh-2 | SMARCA2 activ | DAX1 inh confirm | SF1 mutant ctr | LXR ag | hcDAF12 conf | hgDAF12 conf | LXRb DAF12 ctr | others
Nn1c(SCC(=O)Nc2ccccc2-c2ccccc2)nnc1-c1cc(-c2ccc(Cl)cc2)n[nH]1 | x | -1.3 | -3.4 | -1.3 | -1.2 | -7.5 | x | x | x | x | x | x
O=C(NC(=S)Nc1ccc2c(c1)OCCO2)c1ccccc1F | 2.2 | 18.7* | 4.5 | 0.6 | 7.6* | 3.4 | 12.2* | 7.0* | x | x | 18.3* | 0.6
O=C(/C=C/c1ccccc1)CC(=O)c1ccccc1O | 4.4* | 17.3* | 5.2 | -0.2 | 4.5* | 6.3 | 2.8 | 4.0* | x | x | 5.6 | 0.3
CNC(=O)c1sc2nc(-c3ccc(OC)cc3)cn2c1C | 1.0 | 15.8* | 9.1* | 0.3 | 5.7* | 6.4 | 10.7* | 7.0* | 0.7 | 2.0 | 13.4* | 0.6
COc1ccc2cc3cc(C(=O)N4CCCCC4C)oc3nc2c1 (configuration not stated) | -0.5 | 14.0* | 3.7 | 0.3 | 10.6* | 3.9 | 10.1* | 5.3* | x | x | 17.3* | 0.9
Cc1nc2sc(-c3ccccc3)cc2c(=O)n1N | -1.9 | 16.8* | 6.7* | 0.0 | 4.7* | 4.5 | 4.6* | 1.1 | 1.1 | 4.1 | 5.1 | 0.7
CC(=O)N/N=C\c1cccc(OC/C=C/c2ccccc2)c1 | -1.6 | 13.7* | 2.7 | -0.2 | 10.2* | 6.1 | 8.9* | 5.2* | x | x | 15.8* | 0.8
O=C(Nc1cccc(-c2ccc(N3CCCCC3)nn2)c1)c1ccco1 | -1.5 | 16.4* | 4.8 | 1.6* | 7.3* | 4.2 | 2.3 | 3.0* | x | x | 13.8* | 0.6
CC1CCCN(C(=O)c2ccc(-c3ccccc3Cl)o2)C1 (configuration not stated) | 3.6 | 18.4* | 1.7 | -0.1 | 7.8* | 3.3 | 12.0* | 6.3* | x | x | 15.5* | 0.6
N/C(=N\OC(=O)/C=C/c1ccccc1Cl)c1ccncc1 | 1.9 | 21.3* | 6.8* | 0.0 | 9.2* | 4.2 | 11.0* | 6.3* | 1.4 | 4.3 | 16.4* | 0.8
CC(=O)c1cc(-c2ccccc2)n(CC(=O)NCc2ccccc2)c1C | x | 0.3 | -3.1 | -1.3 | -1.5 | 0.7 | x | x | x | x | x | x
CCN1Cc2nnn(Cc3ccccc3)c2-c2cc(N3CCCC3)ccc2S1(=O)=O | x | 1.1 | -3.2 | -1.6 | -0.3 | -2.6 | x | x | x | x | x | x
CSc1ccccc1OCc1cc(C(=O)NCc2ccc(C)s2)no1 | 0.2 | 1.5 | 1.3 | -1.1 | 0.1 | 0.9 | x | x | x | x | x | x
C=CCOC(=O)N[C@@H](c1coc2ccccc2c1=O)[C@@H](C)/C=C/CC(=O)OC | x | 0.9 | -1.2 | -1.3 | -0.1 | 1.2 | x | x | x | x | x | x
O=C(Nc1ccc(N2CCCCCC2)cc1)c1ccc[nH]1 | 0.9 | 14.8* | 7.3* | 0.6 | 12.5* | 6.7 | 9.4* | 5.8* | 1.6 | 10.0* | 17.2* | 0.9
O=C(C=Cc1ccccc1)c1cccs1 | 0.1 | -0.5 | -1.7 | -1.3 | -2.2 | 1.4 | x | x | x | x | x | x
COC1=C(Nc2ccc(C)cc2)C(=O)c2ccccc2C1=O | -1.1 | 8.1 | 3.4 | -0.7 | -0.2 | 1.5 | x | x | x | x | x | x
CNS(=O)(=O)c1cc(C(=O)OCC(=O)NC2CCCc3ccccc32)ccc1Cl (configuration not stated) | 0.5 | -1.4 | -1.2 | -0.4 | 0.1 | -2.3 | x | x | x | x | x | x
COc1ccc(C2=C/C(=C\c3ccc(OC(C)=O)cc3)C(=O)O2)cc1 | -1.0 | -0.3 | 1.1 | -1.7 | 0.5 | -1.3 | x | x | x | x | x | x
O=C(/C=C/Nc1ccccc1F)c1ccc(Br)cc1 | 3.6 | 16.6* | 12.3* | 1.5* | 5.2* | 17.5* | 13.8* | 8.4* | 2.3 | 13.6* | 22.6* | 1.4 | SMARCA2 conf=3.9;GAL4-VP16 Luc=13.8*
CCOC(=O)c1sc(=NC(=O)c2ccccc2)n(C)c1C | 2.9 | 13.3* | 15.7* | 2.2* | 4.6* | 5.1 | 14.9* | 9.6* | 1.3 | 14.1* | 18.0* | 0.9
COc1cc(-c2cc(=O)c3ccc(O)cc3o2)cc(OC)c1OC | x | -2.8 | -2.8 | -0.8 | -1.3 | -0.7 | x | x | x | x | x | x
